PubChem BioAssay AID504332 (National Center for Advancing Translational Sciences (NCATS), 2011)
Where “and” joins values, the source holds several entries; their conditions need not be identical. Identical values can stand only once. In all, about 350,000 compounds went through this assay and about 31,000 (8.9%) were called active. Inconclusive results (about 15%) are left out. Calls follow the shape of the dose curve; as a rule, active = well fitted inhibition curve with a large enough effect; inconclusive = small, poorly fitted or top-dose-only effect; inactive = no such curve, though single readings can be large or run the other way. The entries come from a sample that favours actives as a whole. Where a structure was tested more than once in an assay, its records may differ in their call.

The compounds below were run against Histone-lysine N-methyltransferase EHMT2 (Homo sapiens) (UniProt Q96KQ7) (assay: qHTS Assay for Inhibitors of Histone Lysine Methyltransferase G9a). Conditions: G9a H3K9 monomethylation, AlphaScreen, 2 h; series mostly up to 59 µM.
Sequence of Histone-lysine N-methyltransferase EHMT2 (Homo sapiens) (Q96KQ7 913-1193 limits assumed): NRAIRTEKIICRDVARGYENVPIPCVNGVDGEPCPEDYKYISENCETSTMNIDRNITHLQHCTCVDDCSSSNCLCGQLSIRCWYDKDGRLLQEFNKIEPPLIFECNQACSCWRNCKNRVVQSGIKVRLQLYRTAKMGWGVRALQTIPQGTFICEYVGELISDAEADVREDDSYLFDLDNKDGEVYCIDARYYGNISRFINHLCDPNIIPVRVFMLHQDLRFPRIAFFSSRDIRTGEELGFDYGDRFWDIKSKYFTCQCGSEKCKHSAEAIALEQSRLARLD
In short: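 Readings reflect AlphaScreen signal from monomethyl-H3K9 antibody detection. HMT at 20 nM; substrate b-H3K9 500 nM; cofactor SAM 20 uM; 2 h RT reaction; compounds tested as titrations in qHTS with 15 min preincubation.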
% is scaled to controls: 0 for no effect and ±100 for the full control effect; potency is read from the fitted curve at half-maximal effect.
Also: nearly all actives have a fitted effect of over 75% in size.

Potency, inactive:
COc1ccc(/C=N/NC(=O)c2ccc(Cl)cc2)cc1COC(C)=O
CCN(C(=O)c1cc([N+](=O)[O-])ccc1NCc1cccnc1)c1ccccc1
CCOc1ccc(S(=O)(=O)c2cn(Cc3ccc(OC)cc3)c3ccc(F)cc3c2=O)cc1
Cc1ccc(OCCSc2nc(C)c(Cc3ccccc3)c(=O)[nH]2)cc1
CC(C)C(=O)Nc1nc2c(s1)CC(C(C)(C)C)CC2 (stereo not drawn)
CCOC(=O)c1c(NC(=S)NC(=O)/C=C/c2cccs2)sc(C)c1C
CCOc1ccc(CCNC(=O)CN2C(=O)NC3(CCc4ccccc43)C2=O)cc1OCC (stereo not drawn)
COc1ccc2cc(C(=O)O)n(CC(=O)c3ccccc3)c2c1
CCOC(=O)C1=C(N)N(c2ccc(C)cc2)C2=C(C(=O)CCC2)C1c1cccs1 (stereo not drawn)
O=C1CC(c2cccc(F)c2)C2=C(CCCC2=O)N1 (stereo not drawn)
COc1ccccc1N1CCN(CCN2C(=O)c3ccccc3C(C)(C)C2=O)CC1
Cc1ccc(C2SCC(=O)N2c2ccccc2)cc1 (stereo not drawn)
Cc1ccc(F)cc1S(=O)(=O)N1CCC(c2nc3ccccc3s2)CC1
C=CCc1cccc2cc(C(=O)OCC)c(=O)oc12
CCC(=O)N1CCc2cc(S(=O)(=O)NC(C(=O)NCCc3ccc(C)cc3)C(C)C)ccc21 (stereo not drawn)
CCOc1ccc(C(=O)NCCCN2CCCC2=O)cc1
COc1ccc(N(CC(=O)NCCc2ccc(Cl)cc2)S(=O)(=O)c2c(C)nn(C)c2C)cc1
COc1ccc(N2C(=O)CNC2=S)cc1
O=C(NCCc1cccc(F)c1)C1CCCN(c2nc3ccccc3s2)C1 (stereo not drawn)
CN(CC1CCCN(CCc2cccc(C(F)(F)F)c2)C1)C(=O)c1ccc2nc[nH]c2c1 (stereo not drawn)
COc1ccc(C2CC(=O)NC(=O)C2)cc1
O=C(Nc1ccc(C(=O)NCc2ccccc2Cl)cc1)C1=CSCCO1
CCCCN(CC)CCCNC(=O)c1nn(C)c2c1CS(=O)(=O)c1ccccc1-2
O=C(COc1ccc(Cl)cc1)Nc1ccc(-c2nc3cc(Cl)ccc3o2)c(O)c1
Cc1cccc(CNC(=O)c2cnc3sc(N4CCCCC4)nn3c2=O)c1
COC(=O)c1ccccc1N=Nc1c(C)[nH][nH]c1=O
COc1ccc2c(c1)CCc1c(C(=O)Nc3cc(C)ccc3O)noc1-2
CCN(CCCNC(=O)c1cc2c(=O)n(CC)c3ccccc3c2s1)Cc1ccccc1
Cc1ccc(-c2nc(SCc3ccc(Br)cc3)n3[nH]c(=O)cc3n2)cc1
CCOc1cc(NC(=S)NCc2ccco2)c(OCC)cc1NC(=O)c1ccco1
COc1ccc(-n2nc(C(=O)NCC(=O)N3CCN(c4ccccc4OC)CC3)c3ccccc3c2=O)c(OC)c1
O=C(c1ccco1)N1CCN(C(=O)c2cc(-c3ccccc3F)no2)CC1
Cc1ccnc(NC(=O)C(C)N2C(=O)c3ccccc3C2=O)c1 (stereo not drawn)
CCCCOc1ccc(C(=O)N2CC(=O)Nc3ccc(Br)cc3C2c2ccc(F)cc2)cc1 (stereo not drawn)
CCN(C(=O)Cn1cnc2sc(C)c(S(=O)(=O)N3CCN(c4ncccn4)CC3)c2c1=O)c1ccccc1F
CCCn1c(N)c(C(=O)CSc2nnc3n2CCCCC3)c(=O)[nH]c1=O
O=C(CNC(=O)c1cccnc1)N/N=C/c1cc(Br)c(O)c(Br)c1
CCOC(=O)c1ccc(NC(=O)Cn2cc(S(=O)(=O)Cc3ccccc3F)c3ccccc32)cc1
COC(=O)Cc1ccc(OCC(=O)NC2CCCC2)cc1
Cn1nnc2c(N3CCN(c4ccccc4)CC3)ncnc21
O=C(CNC(c1ccccc1)c1ccccc1)Nc1ccc(F)cc1
Cc1cccc(-n2c(=O)c3c(c4cc(C)ccc4n3C)n(CC(=O)Nc3ccccc3Cl)c2=O)c1
O=C(Cn1cc(SCc2cccc(Cl)c2)c2ccccc21)N1CCCCC1
CCCN(CCC)C(=O)Cn1c(=O)n(-c2ccc(Cl)cc2)c(=O)c2c3c(sc21)CCCCC3
CCCNC(=S)N1CCC(NC(=O)c2ccc(OC)cc2)CC1
Nc1nnnn1/N=C/c1cc([N+](=O)[O-])ccc1O
Cc1ccc2nc(SCC(=O)N3CC(C)OC(C)C3)nc(=O)n2c1 (stereo not drawn)
CCN1CCN(c2cc(C)c3cc(NC(=O)c4cc(Cl)ccc4OC)ccc3n2)CC1
COc1cc(CNCCSc2nnnn2C)ccc1OCc1ccc(Cl)cc1Cl
COc1cccc(C(=O)N(Cc2cccc(Cl)c2)Cc2ccco2)c1
COc1cccc(CN2CCc3nc(SCC(=O)Nc4ccccc4)[nH]c(=O)c3C2)c1
CCc1ccc(S(=O)(=O)c2nnn3c2nc(N2CCN(CC)CC2)c2sccc23)cc1
COc1ccc(Cl)cc1C(=O)NNC(=S)NC1CCCC1
CCNC(=O)CSc1nc(-c2ccccc2)cs1
O=C(NCc1ccc2c(c1)OCO2)c1c(O)nc2sccn2c1=O
CC(C)n1ncc2c(C(=O)NCc3ccccc3CN(C)C)cc(C3CC3)nc21
Fc1ccc(CN2CCc3nc(Nc4ccccc4)ncc3C2)cc1F
O=C(NCCS(=O)(=O)NCc1ccc(Cl)cc1)c1ccccc1
O=C(CCN1C(=O)C2C3C=CC(C3)C2C1=O)Nc1ccccc1F (stereo not drawn)
CC(=O)Nc1ccc(NC(=O)CSc2nnnn2-c2ccccc2F)cc1
CC(=O)Nc1ccc(NC(=O)CSc2nnnn2C2CCCCC2)cc1

Potency, inactive and 50.1 µM (active):
Cc1ccc(C(=O)C[n+]2cc(-c3ccccc3)n3c2CCCCC3)cc1

Potency, active:
Cc1cccc(COc2ccccc2/C=N/Nc2ccc([N+](=O)[O-])cc2)c1 2.51 µM
CCCn1c(SCC(=O)c2ccc3c(c2)OCCO3)nnc1C(C)C 44.7 µM
OCCNc1nc(Nc2ccc(Cl)c(Cl)c2)nc2ccccc12 50.1 µM
COC(=O)c1ccc(COC(=O)C2CCN(S(=O)(=O)c3c(Cl)cccc3Cl)CC2)o1 35.5 µM
Cc1ccc(-c2c3c(=O)n(C)c(=O)n(C)c3cn2-c2ccccc2O)cc1 31.6 µM
O=C1C=CC(=O)N1c1ccc(N2CCCCC2)cc1 0.562 µM
NS(=O)(=O)c1ccc(Nc2nc(-c3ccccc3)cs2)cc1 44.7 µM
O=C(COC(=O)CCc1nc2ccccc2c(=O)[nH]1)Nc1ccc(N2CCOCC2)cc1 50.1 µM
CSc1ccccc1NC(=O)CCS(=O)(=O)c1nc(-c2cccs2)cc(C(F)(F)F)n1 3.16 µM
Cc1cc(/C=N/NC(N)=O)c(C)n1C1CCCCC1 50.1 µM
N#Cc1ccccc1CN1C(=O)S/C(=C/c2cccn2-c2cccc(C(=O)O)c2)C1=O 44.7 µM
Cc1cc(N2C(=O)C(O)=C(C(=O)c3ccc(C)o3)C2c2ccc(OCc3ccccc3)cc2)no1 (stereo not drawn) 31.6 µM
N#CC1=C(N)N(c2ccc(F)cc2)C(=O)C1 39.8 µM
COc1ccc2c(c1)C(C)=CC(C)(C)N2C(=O)CNCc1ccc2c(c1)OCO2 28.2 µM
CN(C)c1ccc(/C=C/C(=O)c2ccc(C(C)(C)C)cc2)cc1[N+](=O)[O-] 12.6 µM
O=C(CN1CCN(c2ccccc2F)CC1)c1ccc2c(c1)OCO2 20 µM
Nc1ccc(N=Nc2ccccc2Cl)c(N)n1 28.2 µM

activity, negative = inhibition, inactive:
COc1ccccc1-c1nn(Cc2ccccc2)cc1C(=O)N1CCN(c2ncccn2)CC1 21.8% [at 12.7 µM]
Cc1ccc(S(=O)(=O)N2CCOCC2)cc1C(=O)Nc1ccccc1N1CCCC1 11% [at 0.501 µM]
COc1ccc(-c2nonc2NC(=O)c2oc3ccc(F)cc3c2C)cc1OC 1.61% [at 102 µM]
CCOc1ccc(CCNC(=O)COC(=O)c2c(OC)cccc2OC)cc1OCC -6.24% [at 2.33 µM]
COc1ccc2oc(=O)cc(CN3CCOCC3)c2c1 20.4% [at 0.501 µM]
Cc1ccc2c(CN3CCN(S(=O)(=O)c4ccccc4C(F)(F)F)CC3)cc(=O)oc2c1 -13.1% [at 12.7 µM]
CCOC(=O)CCCN1CC(O)=C(c2nc3ccccc3s2)C1=N -0.107% [at 102 µM]
Cc1cnc(C)c(N2CCN(C(=O)C3CCC(=O)N(CCc4cccc(F)c4)C3)CC2)n1 (stereo not drawn) 30.6% [at 102 µM]
CC(C)C(=O)Nc1cccc(C(=O)Nc2ccc3c(c2)OCO3)c1 -5.76% [at 102 µM]
CCOc1ccc(CN2CCN(Cc3ccon3)CC2CCO)cc1 (stereo not drawn) -37.7% [at 102 µM]
COc1ccc(-c2cc(C(=O)NCCCN3CCCC3=O)c3ccccc3n2)cc1OC 15% [at 2.33 µM]
CCN(CC)S(=O)(=O)c1ccc(NC(=O)c2cnc(C)cn2)cc1 0.345% [at 0.501 µM]
COc1cccc(NC(=O)CN(C)C(=O)c2cc(C3CC3)nn2-c2ccccc2)c1 1.72% [at 2.33 µM]
O=C(COC(=O)c1ccccn1)NNC(=O)c1ccc([N+](=O)[O-])cc1 6.96% [at 102 µM]
